From PubChem BioAssay (NCI)
The panel holds about 79,000 compounds, 15% with a hit somewhere; the sample as a whole holds those more often. The source made the active and inactive calls. No stated cut-off is given here; in the data, active means growth inhibition above about 70%; inactive means the rest.

Key:
[1] = NCI Yeast Anticancer Drug Screen. Data for the rad50 strain (AID 155);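 further: 0% = growth of vehicle-only cultures of the same strain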; conditions: S. cerevisiae rad50 strain growth inhibition, active compounds read high
Outline: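 Cells are treated with compound, grown, and their growth is then scored against vehicle-only cultures of the same repair-deficient yeast strain.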

[2] = NCI Yeast Anticancer Drug Screen. Data for the mec2-1 strain (AID 157); conditions: S. cerevisiae mec2-1 strain, active compounds read high
Outline: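 Yeast mec2-1 mutant treated with compound. Readout: growth inhibition vs vehicle controls.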

[3] = NCI Yeast Anticancer Drug Screen. Data for the sgs1 mgt1 strain (AID 161);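 further: 0% = growth of cultures given vehicle only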; conditions: S. cerevisiae sgs1 mgt1 strain, active compounds read high
Outline: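 Genetically altered yeast, compound exposure, growth inhibition relative to vehicle.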

[4] = NCI Yeast Anticancer Drug Screen. Data for the cln2 rad14 strain (AID 165);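 further: 0% = growth equal to vehicle treated cultures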; conditions: S. cerevisiae cln2 rad14 strain, active compounds read high
Outline: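 cln2 rad14 yeast strain; compound exposure; growth inhibition read vs vehicle controls.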

[5] = NCI Yeast Anticancer Drug Screen. Data for the bub3 strain (AID 167); conditions: S. cerevisiae bub3 mutant strain, active compounds read high
Outline: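 Part of a panel of yeast mutants defective in DNA damage repair or cell cycle regulation. Each strain is grown with compound, and inhibition is calculated relative to solvent-treated cultures.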

[6] = NCI Yeast Anticancer Drug Screen. Data for the mlh1 rad18 strain (AID 175); conditions: S. cerevisiae mlh1 rad18 strain growth inhibition, active compounds read high
Outline: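 Yeast w/ defined DNA-repair lesions; compound exposure; growth vs vehicle controls → % inhibition.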

[7] = at 5.0 µM (retest, dose inferred, filed as 0.5)
[8] = at 50.0 µM (retest, dose inferred, filed as 5.0)

Measured: growth inhibition

NCCSC1(O)C(=O)c2ccccc2-c2ccccc21 (stereo not given)
inactive: [1]; [7] 6% | [3]; [7] 32% | [4]; [7] -14% | [6]; [7] 57%
active: [1]; [8] 98% | [1]; at 50.0 µM 98.8% | [2]; [7] 84% | [2]; [8] 99% | [2]; at 50.0 µM 98.2% | [3]; [8] 99% | [3]; at 50.0 µM 99.1% | [4]; [8] 99% | [4]; at 50.0 µM 96.2% | [5]; [7] 79% | [5]; [8] 99% | [5]; at 50.0 µM 97.8% | [6]; [8] 99% | [6]; at 50.0 µM 98.8%

COC1=CC(=O)c2c(O)c3c(c(O)c2C1=O)C[C@](C)(O)C[C@@H]3O
active: [1]; [8] 93% | [1]; at 50.0 µM 84.7% | [2]; [8] 94% | [2]; at 50.0 µM 79.8% | [3]; [8] 91% | [3]; at 50.0 µM 85.6% | [5]; [8] 93% | [5]; at 50.0 µM 83.8% | [6]; [8] 96% | [6]; at 50.0 µM 84.5%
inactive: [1]; [7] 27% | [2]; [7] 14% | [3]; [7] 12% | [4]; [7] 0% | [4]; [8] 29% | [4]; at 50.0 µM 47.7% | [5]; [7] 36% | [6]; [7] 33%

C[Si](C)(c1ccccc1)C1CC(=O)CC(=O)C1
inactive: [1]; [7] 41% | [1]; [8] 54% | [1]; at 50.0 µM 49.9% | [2]; [7] 26% | [2]; [8] 65% | [2]; at 50.0 µM 55.2% | [3]; [7] 47% | [3]; [8] 50% | [3]; at 50.0 µM 69.5% | [4]; [7] 29% | [4]; [8] 39% | [4]; at 50.0 µM 65.1% | [5]; [7] 38% | [5]; [8] 53% | [5]; at 50.0 µM 56% | [6]; [7] 44% | [6]; [8] 63% | [6]; at 50.0 µM 48.8%

COc1cc(/C=C(\C#N)c2ccc([N+](=O)[O-])cc2)ccc1O
inactive: [1]; [7] -13% | [1]; [8] 1% | [2]; [7] -23% | [2]; [8] -3% | [2]; at 50.0 µM 51.2% | [3]; [7] -16% | [3]; [8] -4% | [4]; [7] -5% | [4]; [8] 33% | [4]; at 50.0 µM 66.5% | [5]; [7] -20% | [5]; [8] 50% | [6]; [7] -35% | [6]; [8] 57% | [6]; at 50.0 µM 64.2%
active: [1]; at 50.0 µM 75.4% | [3]; at 50.0 µM 74% | [5]; at 50.0 µM 81.7%

COC(=O)c1cc(-c2ccccc2)[nH]c(=O)c1C#N
active: [3]; at 50.0 µM 75.8%
inactive: [1]; [7] -8% | [1]; [8] -32% | [1]; at 50.0 µM 44.5% | [2]; [7] -18% | [2]; [8] -15% | [2]; at 50.0 µM 5.25% | [3]; [7] -5% | [3]; [8] -16% | [4]; [7] -36% | [4]; [8] -21% | [4]; at 50.0 µM 22.6% | [5]; [7] -24% | [5]; [8] -23% | [5]; at 50.0 µM -24.7% | [6]; [7] 0% | [6]; [8] -21% | [6]; at 50.0 µM 52%

CCOC(=O)N1CCN(CCCOc2ccc(Cl)cc2Cc2ccccc2)CC1
active: [1]; [8] 100% | [1]; at 50.0 µM 99.7% | [2]; [8] 100% | [2]; at 50.0 µM 99.7% | [3]; [8] 100% | [3]; at 50.0 µM 99.8% | [4]; [8] 99% | [4]; at 50.0 µM 99.5% | [5]; [7] 89% | [5]; [8] 100% | [5]; at 50.0 µM 99.5% | [6]; [8] 100% | [6]; at 50.0 µM 99.7%
inactive: [1]; [7] 29% | [2]; [7] 26% | [3]; [7] 59% | [4]; [7] 30% | [6]; [7] 24%

CCN(CC)CCNc1ccc2nnn3c4ccc([N+](=O)[O-])cc4c(=O)c1c23
active: [6]; at 50.0 µM 76%
inactive: [1]; [7] 16% | [1]; [8] 35% | [1]; at 50.0 µM 66.5% | [2]; [7] 1% | [2]; [8] 12% | [2]; at 50.0 µM 26% | [3]; [7] 5% | [3]; [8] 15% | [3]; at 50.0 µM 66% | [4]; [7] 24% | [4]; [8] 27% | [4]; at 50.0 µM 36.2% | [5]; [7] 9% | [5]; [8] 35% | [5]; at 50.0 µM 37.9% | [6]; [7] 11% | [6]; [8] 30%

O=c1ccccn1CCc1cccc2cc(O)ccc12
inactive: [1]; [7] -3% | [1]; [8] -1% | [1]; at 50.0 µM 12.9% | [2]; [7] -2% | [2]; [8] 4% | [2]; at 50.0 µM 9.25% | [3]; [7] -3% | [3]; [8] -3% | [3]; at 50.0 µM 10.6% | [4]; [7] -1% | [4]; [8] -12% | [4]; at 50.0 µM -12.3% | [5]; [7] 0% | [5]; [8] 4% | [6]; [7] -3% | [6]; [8] 3% | [6]; at 50.0 µM 23.2%
active: [5]; at 50.0 µM 71%

CCCCn1cnc2c(SCc3ccc(F)cc3)nc(N)nc21
active: [5]; at 50.0 µM 90.1%
inactive: [1]; [7] -1% | [1]; [8] 48% | [1]; at 50.0 µM 46.3% | [2]; [7] 1% | [2]; [8] 59% | [2]; at 50.0 µM 46.6% | [3]; [7] -3% | [3]; [8] 16% | [3]; at 50.0 µM 39.1% | [4]; [7] -15% | [4]; [8] 49% | [4]; at 50.0 µM 44.8% | [5]; [7] 0% | [5]; [8] 45% | [6]; [7] 0% | [6]; [8] 30% | [6]; at 50.0 µM 66.9%

N#CCCN(CCCN1CCOCC1)C(=S)Nc1cccc(C(F)(F)F)c1
inactive: [1]; [7] 34% | [1]; [8] 44% | [1]; at 50.0 µM 42.9% | [2]; [7] 23% | [2]; [8] 33% | [2]; at 50.0 µM 35.8% | [3]; [7] 41% | [3]; [8] 37% | [4]; [7] 41% | [4]; [8] 60% | [4]; at 50.0 µM 59.5% | [5]; [7] 49% | [5]; [8] 58% | [5]; at 50.0 µM 49.8% | [6]; [7] 48% | [6]; [8] 61% | [6]; at 50.0 µM 36%
active: [3]; at 50.0 µM 71.1%
